Hits are enriched below; roughly 10% of the tested compounds scored in any of these assays.
GPT2 inh: GPT2 alanine aminotransferase inhibition; Q8TD30; 100,000 tested, 0.25% active; Recombinant GPT2, coupled pyruvate oxidase/HRP Amplex Red fluorescence; Potency, µM (doses to about 57.7 µM), inactives show at the highest dose activity change, negative = inhibition, usual class: inhibitors; further: nearly all actives have a fitted effect of over 60% in size
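GPT2 10ng/uL, a-KG 250uM, L-Ala 2mM, HEPES pH7.5 + 0.0001% Tween; 30 min RT. Then Amplex mix (PO/HRP/ThPP), 30 min RT dark, fluorescence. AOA 50uM used as positive control.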
NPR1 antag: blocks ANP-stimulated signaling of human Npr1 receptor. 76,000 tested, 1.6% active. P16066. HEK293 hNpr1 GloSensor cGMP, ANP-stimulated luminescence. Potency, µM (top dose mostly 46.3 µM), without a hit: at the top dose activity change, negative = inhibition, most hits filed as inhibitors; calls by dose curve; further: nearly all actives have a fitted effect of over 60% in size
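HEK293 cells stably expressing human Npr1 and cGMP GloSensor pGS-40F, loaded 2 h with 2% GloSensor reagent, given compound 30 min at room temperature. Luminescence read before and 20 min after 0.1 nM hNppA.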
NIH3T3 tox: cytotoxic compounds in NIH 3T3 cells | NIH 3T3 viability, CellTiter-Glo ATP luminescence, 48-72 h | Potency, µM (doses to about 96.7 µM), for inactives: top-dose activity change, negative = cytotoxicity, actives largely listed as inhibitors | 94,000 tested, 4.3% active | AID 1345082; further: nearly all actives have a fitted effect of over 55% in size
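Cytotoxicity is measured as loss of cellular ATP: NIH 3T3 cells (400/well) are exposed to compound for 48 or 72 hr at 37 °C, then CellTiter-Glo luminescence is imaged after 10 min at room temperature.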
Luciferase inh: Photinus pyralis luciferase inhibition; P08659; purified P. pyralis luciferase, luminescence, biochemical; Potency, µM (series often up to 115 µM), hits mostly inhibitors; 76,000 tested, 2.5% active; further: nearly all actives have a fitted effect of over 65% in size
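Luminescence read by CCD imaging after purified firefly luciferase (10nM final) was added to substrate buffer holding 10uM D-luciferin and 10uM ATP, pH 7.5, pre-dosed with compound.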
HEK cytotox: HEK 293 cell cytotoxicity; Potency, µM (top dose mostly 115 µM), for the others: top-dose activity change, negative = cytotoxicity, usual class: inhibitors; 94,000 tested, 6.6% active; HEK 293 viability, ATP luminescence (CellTiter-Glo), 48-72 h; AID 1345083; further: nearly all actives have a fitted effect of over 60% in size
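Viability of HEK 293 cells, plated at 250 cells/well, was judged by cellular ATP after compound treatment for 48 or 72 hr. Luminescence was imaged 10 min after CellTiter-Glo addition at room temperature.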
Starred values were filed as active, the others as inactive; i = inactive; u = inconclusive; x = not tested or not shown; [ ] = another dose, or the depositor's remark. Unless noted, the call rests on the fitted dose curve; in most records, active means well fitted curve in the direction sought with a large enough effect; inconclusive means small, poorly fitted or top-dose-only effect, or another doubt; inactive means no such curve, though single readings can be large; an effect the other way counts as inactive or inconclusive. On the % scale 0 is the no-effect control and ±100 the full control effect; potency means the concentration at half of the fitted maximal effect.

SMILES | GPT2 inh | NPR1 antag | NIH3T3 tox | Luciferase inh | HEK cytotox
O=C(Cc1ccccc1Cl)N1CC(c2nnc(-c3ccncc3)o2)C2(CCOCC2)C1 (centres undefined) | -11% | 6% | -21% | i | -27%
CCc1ccccc1NC(=O)Nc1cccc(-c2ccc(N3CCOCC3)nn2)c1 | i | -25% | u | 1µM* | u
O=C(COc1ccccc1)N[C@H]1CO[C@H]2[C@@H]1OC[C@@H]2n1nnnc1Oc1ccc(-n2cncn2)cc1 | -24% | 2% | -23% | i | 4%
O=C(O)CCC(=O)N1CCC2(CC1)Cc1ccccc1N(C(=O)c1ccc(Cl)cc1)C2 | -13% | x | 32µM* | x | i
CCc1nc2c(c(-c3ccc(Cl)cc3)n1)CN(Cc1ccc(OC(F)(F)F)cc1)CC2 | i | -4% | 25µM* | i | u
O=C1CN(Cc2cccs2)CCN1c1ccc(Cl)nn1 | u | 6%[70.6 µM] | -16%[138 µM] | i | -17%[172 µM]
O=C1C(CCS(=O)c2ccccc2)C(=O)N(c2ccccc2)N1c1ccccc1 (centres undefined) | i | x | x | x | x
COCC(=O)N1CCC(Oc2nccnc2N2CCOCC2)C1 (centres undefined) | i | -2% | i | i | 11%
CN1c2cc(C(=O)Nc3cccc(OC(F)(F)F)c3)ccc2C(=O)N2CCCCCC21 (centres undefined) | i | -25% | -14% | i | u
O=C(CCc1ccccc1)N1CCOCC12CCN(Cc1ccccc1)CC2 | i | -11%[70.6 µM] | 35µM* | i | u
Cn1ccc2c(C(=O)NCc3cccnc3)nc(-c3cncnc3)cc21 | -13%[88.5 µM] | 2%[70.6 µM] | 45µM* | i | -21%[172 µM]
COc1ccc(NC(=O)N[C@H]2CO[C@H]3[C@@H]2OC[C@@H]3n2cc(CC3CCCCC3)nn2)cc1 | -5% | 7% | -26% | i | -10%
COc1ccc(-c2cnc(Nc3cccnc3)c3c2CCO3)cn1 | 3%[88.5 µM] | -7%[70.6 µM] | u | u | 71µM*
Cc1ccc(-c2cccc(CN3CCCC3C(=O)NC3CC3)c2)cc1Cl (centres undefined) | x | x | 35µM* | x | 32µM*
c1ccc(C2=NOC3(CCN(Cc4c[nH]c5ccccc45)CC3)C2)cc1 | i | x | u | x | 45µM*
CCOc1cccc(-c2nnc(CCC(=O)NC(C)c3ccccc3)c(=O)[nH]2)c1 (centres undefined) | i | 2% | -9% | i | u
CC1(C(=O)NCC2CCCO2)CCc2cnc(NCc3ccccc3)nc21 (centres undefined) | -2%[88.5 µM] | -5%[70.6 µM] | 50µM* | i | -26%[172 µM]
COc1ccccc1Nc1ccnc(N2CCC(NC(=O)c3cccc(Cl)c3)CC2)n1 | -1% | x | u | x | u
CCC(=O)N1CCC2(CC1)CC(N(Cc1ccccc1)C1CC1)CCO2 (centres undefined) | -9% | -11% | 2% | i | -28%
OCc1cccc(-c2cc3c(cn2)CN(CCc2ccccc2)CCN3)c1 | -29%[88.5 µM] | 0%[70.6 µM] | u | i | u
CN(CCCN1CCOCC1)Cc1nc(-c2cccs2)no1 | -8% | 1% | 0% | i | 1%
O=C(Cc1c[nH]c2ncc(-c3cccnc3)cc12)NCc1cccc(F)c1 | -1%[88.5 µM] | -23%[70.6 µM] | 25µM* | i | u
COc1cccc(C(=O)N2CCc3[nH]nc(C(=O)NCCCc4ccccc4)c3C2)c1 | i | -29% | 32µM* | i | u
CCCCNC(=O)c1cccc2c1CCN2C(=O)Nc1ccc(C)cc1 | u | 1.4µM* | u | u | u
O=C(NCc1ccccc1Cl)c1noc(-c2ccc3c(c2)OCO3)n1 | 1% | 3% | u | u | u
SMILES | GPT2 inh | NPR1 antag | NIH3T3 tox | Luciferase inh | HEK cytotox
O=C1CCN(C(=O)CC2C(=O)NCCN2Cc2ccccc2F)CCN1 (centres undefined) | -25% | 6% | -3% | i | -2%
CC(C)(C)CC(=O)Nc1cnc(-c2ccc(Cl)cc2)nc1 | -5% | 3.5µM* | 40µM* | 0.28µM* | 45µM*
Cc1ccc(-c2noc(-c3nnn4c3COC(c3ccc(C)cc3C)C4)n2)cc1 (centres undefined) | 5% | 4% | i | i | -1%
CC(=O)NCCNC(=O)c1cccc(-c2ccc(C(F)(F)F)cc2)c1 | i | x | -35% | x | -17%
CN(C)c1cccc(-c2cnc(NC(=O)C3CCOCC3)c3c2CCO3)c1 | i | -2%[70.6 µM] | -28%[138 µM] | i | u
Cc1ccc(C(=O)N2CCC(n3cc(-c4nc(-c5ccccc5)no4)nn3)CC2)cc1 | 4% | -21% | -17% | i | u
COc1cc(CNC(=O)c2ccc3c(c2)NC(C)(CNc2ccccc2)CO3)cc(OC)c1 (centres undefined) | 3% | 1% | u | i | 35µM*
CC(C)c1noc(-c2cn(C3CCN(C(=O)c4ccc5ccccc5n4)C3)nn2)n1 (centres undefined) | i | u | u | i | u
O=C(NCCc1ccc(Cl)cc1)C1CCCCN1Cc1ccc(-c2ccsc2)cc1 (centres undefined) | -9% | x | 25µM* | x | 40µM*
O=C(Cc1cccc(Cl)c1)NC1CCN(Cc2cccc(-c3cccs3)c2)CC1 | -3% | x | 11µM* | x | 22µM*
COc1ccc(NC(=O)c2ccc3c(c2)NC(C)(COc2ccccc2)CO3)cn1 (centres undefined) | -17%[88.5 µM] | u | u | i | u
Cc1ccc(-c2c(C(=O)Nc3ccc(F)cc3)nc3sccn23)cc1 | 1% | x | u | x | u
Cn1nccc1C(=O)N1C[C@@H](Oc2ccccc2)C[C@@H]1C(=O)N1CCOCC1 | u | 6% | -18% | i | -5%
Cc1ccc(OCc2ccc(C(=O)N3C[C@H](C4CC4)[C@@H](N)C3)cc2)cc1 | 4% | 1% | u | i | u
Cn1cccc1C(=O)N1CCCC(n2cc(-c3nc(-c4ccccc4)no3)nn2)C1 (centres undefined) | 4% | u | u | 79µM* | u
OC(c1nc(Nc2cccc(Cl)c2)n[nH]1)C1CC1 (centres undefined) | -3%[88.5 µM] | -14%[70.6 µM] | u | 45µM* | -17%[230 µM]
CN(Cc1ccc(F)cc1)C(=O)Nc1ccccc1 | -3%[88.5 µM] | 0%[70.6 µM] | u | i | -25%[172 µM]
Cn1c2c(c3ccccc31)CN(C(=O)Nc1ccccc1F)CC2 | -18% | -3% | 35µM* | u | 45µM*
COCCNC(=O)C1CCN(c2nccc(Nc3ccc(C)cc3)n2)CC1 | i | x | u | x | u

Source: PubChem BioAssay (National Center for Advancing Translational Sciences (NCATS))
